Results on 60 compounds are retold here after ChEMBL document CHEMBL1157539, “Thousands of chemical starting points for antimalarial lead identification” (Nature, 2010).

Holding throughout (type): functional
The test system of experiment [1] is Plasmodium falciparum. Nature of the experiment: GSK_TCMDC: Inhibition of Plasmodium falciparum 3D7 in whole red blood cells, using parasite LDH activity as an index of growth. Test compounds present at 2uM.
In experiment [2] the test system is Plasmodium falciparum. The experiment can be described thus: GSK_TCMDC: Inhibition of Plasmodium falciparum Dd2 in whole red blood cells, using parasite LDH activity as an index of growth. Test compounds present at 2uM.
In a further experiment the test system is HepG2. The experiment can be described thus: GSK_TCMDC: Percent inhibition of human HepG2 cell line. Test compounds present at 10uM.

Structures are written as SMILES.

For the compound `CCCCCCn1c(Sc2ccc(C#N)c([N+](=O)[O-])c2)nnc1-c1ccc(N(C)C)cc1`, the Inhibition in the experiment on Plasmodium falciparum [1] turned out to be 92%; in the experiment on Plasmodium falciparum [2], 25%; in the experiment on HepG2, 0%.
The like results for `CCOC(=O)CCCc1cc(NC2CCN(C)CC2)nc(Nc2ccc(C)cc2)n1` were, in that order, 90%, 12% and 35%.
The matching figures for `Br.COc1ccc(OCCCON2C(=N)N=C(N)NC2(C)C)cc1`: 97%, 94% and 55%.
With `O=C(/C=C/c1ccccc1Cl)Nc1ccc(Br)c(OCCN2CCCCC2)c1.O=C(O)C(=O)O`, the Inhibition in the experiment on Plasmodium falciparum [1] stood at 99%; with Plasmodium falciparum [2] it was 25%; with HepG2 it was 11%.
The matching figures for `O=C(c1cccs1)N1CCN(c2ccc([N+](=O)[O-])c(NC3CC3)c2)CC1`: 100%, 95% and 0%.
As for `Cl.FC(F)(F)c1ccc2c(NCCNc3ccnc4cc(C(F)(F)F)ccc34)ccnc2c1`, the Inhibition is recorded as 100% in the experiment with Plasmodium falciparum [1], 100% in the experiment with Plasmodium falciparum [2] and 21% with HepG2.
As for `O=C(COc1cccc([N+](=O)[O-])c1)Nc1ccc(-c2nc3ccccc3[nH]2)cc1`, the Inhibition in the experiment with Plasmodium falciparum [1] was 99%; in the experiment on Plasmodium falciparum [2], 5%; with HepG2, 12%.
As for `O=C(N[C@@H](Cc1ccccc1)C(=O)NCCN1CCCC1)c1ccc(O)c(-c2ccc(Cl)c(Cl)c2)c1`, the Inhibition amounted to 95% in the experiment with Plasmodium falciparum [1], 46% in the experiment on Plasmodium falciparum [2] and 8% in the experiment on HepG2.
The like results for `O=C(Nc1ccc(Cn2ncc(N3CCCNCC3)c(Cl)c2=O)cc1)Nc1ccc(-c2ccccc2)cc1` were, in that order, 93%, 41% and 12%.
The matching figures for `COc1ccc(CCNCCCCCCNCCCc2ccc(Cl)cc2)cc1OC.Cl`: 96%, 2% and 36%.
The like results for `Cc1cc(=NN=Cc2ccc(F)cc2)c2cc(C(F)(F)F)ccc2[nH]1` were, in that order, 100%, 99% and 2%.
As to `CS(=O)(=O)CCNc1nccc(N2CCc3ncnc(Nc4ccc(OCc5cccc(F)c5)c(Cl)c4)c3C2)n1`, the Inhibition in the experiment on Plasmodium falciparum [1] came to 100%; in the experiment on Plasmodium falciparum [2], 100%; in the experiment with HepG2 it was 8%.
Turning to `Cc1cccc2nc(-c3ccc(-c4ccc(CNCCCN5CCCC5=O)cc4)s3)[nH]c12.O=C(O)C(F)(F)F`, the Inhibition in the experiment with Plasmodium falciparum [1] came to 100%; in the experiment with Plasmodium falciparum [2], 43%; in the experiment on HepG2, 17%.
Turning to `O=C(Nc1ccc(Oc2ccccc2)cc1)N(CCN1CCCC1)Cc1ccc(-c2ccc(CN3CCNCC3)cc2)cc1.O=C(O)C(F)(F)F`, the Inhibition in the experiment with Plasmodium falciparum [1] is given as 88%; in the experiment with Plasmodium falciparum [2], 90%; with HepG2 it was 48%.
For the compound `CCC(Cc1cnc2nc(N)nc(N)c2n1)c1ccc(C(=O)N[C@@H](CCC(=O)O)C(=O)O)cc1` (stereo not given in full) [EDATREXATE], the Inhibition with Plasmodium falciparum [1] is recorded as 93%; with Plasmodium falciparum [2] it was 98%; with HepG2, 64%.
As for `Br.CC1(C)NC(N)=NC(=N)N1OCC1CCCCC1`, the Inhibition came out at 94% with Plasmodium falciparum [1], 97% in the experiment on Plasmodium falciparum [2] and 67% in the experiment on HepG2.
Take `CCOc1ccc(C(=O)Nc2cc(Br)c3c(c2)CNCC3)cc1C(F)(F)F.Cl`: the Inhibition in the experiment with Plasmodium falciparum [1] was 98%; with Plasmodium falciparum [2], 22%; with HepG2, 15%.
The like results for `CN1CCC(NCc2cccc(-c3ccc(S(=O)(=O)NCCc4ccccn4)c(F)c3)c2)CC1.O=C(O)C(F)(F)F` were, in that order, 98%, 26% and 11%.
For the compound `Cc1ccc(C)c(NC(=O)CC2C(=O)N(c3ccccc3)C(=S)N2Cc2ccco2)c1` (stereo not given), the Inhibition with Plasmodium falciparum [1] came to 100%; with Plasmodium falciparum [2] it was 99%; in the experiment on HepG2, 9%.
Take `CCOc1ccccc1CCNCC1CCN(CC2CCCCC2)CC1.O=C(O)C(F)(F)F`: the Inhibition in the experiment on Plasmodium falciparum [1] is 84%; with Plasmodium falciparum [2], 59%; in the experiment with HepG2 it was 35%.
`COC(=O)c1ccc(NC(=O)c2ccc(CCN3CCC(c4nc(COCC(F)(F)F)c(-c5ccc(F)cc5)o4)CC3)cc2)cc1`: the Inhibition was 89% in the experiment with Plasmodium falciparum [1], 37% in the experiment with Plasmodium falciparum [2] and 22% in the experiment with HepG2.
The matching figures for `NC(=O)c1ccc(-n2cnc3cc(F)ccc32)cc1OCc1ccccc1C(F)(F)F.NC(=O)c1ccc(-n2cnc3ccc(F)cc32)cc1OCc1ccccc1C(F)(F)F`: 97%, 93% and 55%.
The matching figures for `CCCN(Cc1ccc(C)cc1)Cc1cc(=O)c2cc(Cl)ccc2[nH]1`: 86%, 91% and 51%.
The matching figures for `Cc1cccc(C)c1OC(=O)CSc1nnc(-c2ccccc2O)o1`: 97%, 0% and 11%.
For `Cn1cncc1-c1ccc2ncnc(Nc3ccc4c(cnn4Cc4ccccc4)c3)c2c1`, the Inhibition with Plasmodium falciparum [1] is recorded as 100%; in the experiment on Plasmodium falciparum [2] it was 99%; in the experiment on HepG2, 1%.
The matching figures for `COc1ccc(-c2csc(NC(=O)CCC(=O)O)n2)cc1OC`: 94%, 0% and 63%.
`Cc1cccc(NC(=O)c2ccc(C(=O)NC3CCN(CC4CCCCC4)C3)cc2)c1.O=C(O)C(F)(F)F` (stereo not given): the Inhibition in the experiment on Plasmodium falciparum [1] came to 88%; in the experiment with Plasmodium falciparum [2], 3%; in the experiment on HepG2 it was 17%.
For the compound `CC(=O)Nc1ccc(C2NC(=O)NC(c3ccccc3)=C2c2nc3ccccc3s2)cc1` (stereo not given), the Inhibition in the experiment with Plasmodium falciparum [1] was 93%; in the experiment on Plasmodium falciparum [2] it was 96%; in the experiment with HepG2 it was 0%.
The matching figures for `O=C(Nc1ccc(Cl)c(C(F)(F)F)c1)c1ccc(Cl)c([N+](=O)[O-])c1`: 87%, 18% and 20%.
For `O=C(/C=C/c1ccc(Cl)c(Cl)c1)NCCCCCN1CCN(C(=O)Nc2ccc(OC(F)F)cc2)CC1`, the Inhibition with Plasmodium falciparum [1] stood at 99%; in the experiment with Plasmodium falciparum [2], 0%; with HepG2, 20%.
The matching figures for `COc1ccc(-c2ccc(NC(=O)c3ccc(Cl)cc3)cc2)cc1CN1CCC(O)CC1.O=C(O)C(F)(F)F`: 89%, 15% and 20%.
The like results for `Cc1cc2c(cc1C(F)(F)F)N(C(=O)Nc1cc(C(=O)NC3CCN(Cc4ccccc4)C3)cc(C(F)(F)F)c1)CC2.Cl` (stereo not given) were, in that order, 100%, 97% and 22%.
As to `CN1CCC(N(Cc2ccc(-c3ccc(C(F)(F)F)cc3)cc2)C(=O)Cn2c(SCc3cccc(F)c3F)cc(=O)c3c2CCC3)CC1.O=C(O)C(O)C(O)C(=O)O`, the figures for the Inhibition in the experiment with Plasmodium falciparum [1], in the experiment with Plasmodium falciparum [2] and in the experiment on HepG2 were 89%, 83% and 50%, respectively.
The like results for `Cc1cccc2nc(-c3ccc(-c4cccc(CN5CCC(C(N)=O)CC5)c4)cc3)[nH]c12.O=C(O)C(F)(F)F` were, in that order, 87%, 16% and 9%.
Take `Cl.Clc1ccc(OCCC2CCN(CCCCCCCN3CCC(CCOc4ccc(Cl)c(Cl)c4)CC3)CC2)cc1Cl`: the Inhibition in the experiment on Plasmodium falciparum [1] is on record as 99%; in the experiment on Plasmodium falciparum [2] it was 82%; in the experiment on HepG2, 100%.
Turning to `CCc1cn2c3c(cc(C(=O)N[C@@H](Cc4ccccc4)[C@H](O)CNC4CCOCC4)cc13)N(C)S(=O)(=O)C2.O=CO`, the Inhibition is 99% with Plasmodium falciparum [1], 98% in the experiment on Plasmodium falciparum [2] and 13% in the experiment with HepG2.
The like results for `Cc1ccc(C2CCN(CCCCNC(=O)c3ccc(NC(=O)c4ccc(Cl)cc4)cc3)CC2)c(OCC2CC2)c1.Cl` were, in that order, 100%, 95% and 63%.
Turning to `COc1cc(C)nc2ccc(NC(=O)c3cc(C(F)(F)F)cc(C(F)(F)F)c3)cc12.Cl`, the results for the Inhibition in the experiment with Plasmodium falciparum [1], in the experiment on Plasmodium falciparum [2] and with HepG2 were 100%, 99% and 16%, respectively.
As to `O=C(Nc1cccc(-c2cccc(-c3nc4cc(F)ccc4[nH]3)c2)c1)c1csnn1`, the Inhibition is reported as 95% with Plasmodium falciparum [1], 29% with Plasmodium falciparum [2] and 23% in the experiment on HepG2.
The matching figures for `CN(C)c1ccc(NC(=O)Nc2ccnc3ccc(Br)cc23)cc1.Cl`: 91%, 21% and 0%.
With `Cl.O=S(=O)(Nc1ccc2nccc(N3CCNCC3)c2c1)c1ccc2c(Cl)cccc2c1`, the Inhibition in the experiment with Plasmodium falciparum [1] is on record as 100%; in the experiment with Plasmodium falciparum [2], 2%; with HepG2, 11%.
Take `CCC(CC)NCc1c(O)ccc2c(CNC(CC)CC)c(O)ccc12.Cl`: the Inhibition with Plasmodium falciparum [1] came out at 100%; in the experiment on Plasmodium falciparum [2] it was 94%; in the experiment with HepG2 it was 4%.
On to `CN(C)CCn1c(N)c(-c2nc3ccccc3s2)c2nc(C#N)c(C#N)nc21`, for which the Inhibition with Plasmodium falciparum [1] came to 94%; with Plasmodium falciparum [2], 40%; in the experiment on HepG2, 4%.
`CC(C)NCc1ccc(-c2cccc(-c3nc4cc(C(F)(F)F)ccc4[nH]3)c2)cc1.O=C(O)C(F)(F)F`: the Inhibition with Plasmodium falciparum [1] was 100%; in the experiment with Plasmodium falciparum [2], 100%; with HepG2, 21%.
On to `CCOC(=O)c1cc(=O)c2ccc(OCC#N)cc2o1`, for which the Inhibition stood at 88% in the experiment on Plasmodium falciparum [1], 86% in the experiment with Plasmodium falciparum [2] and 2% with HepG2.
Take `Cc1cc(NC(=O)NCCN2CCC(NS(=O)(=O)c3ccc(Br)cc3)C2)c2ccccc2n1.O=C(O)C(F)(F)F` (stereo not given): the Inhibition in the experiment on Plasmodium falciparum [1] was found to be 99%; in the experiment on Plasmodium falciparum [2], 51%; with HepG2, 9%.
The matching figures for `Cc1cc(NC(=O)Nc2ccc(C(C)(C)C)cc2)c2ccccc2n1`: 100%, 57% and 0%.
On to `CCOc1ccc2[nH]c(C)cc(=NN=Cc3ccccc3Cl)c2c1`, for which the Inhibition with Plasmodium falciparum [1] came to 100%; in the experiment on Plasmodium falciparum [2] it was 100%; with HepG2, 11%.
On to `CC(=O)Nc1cccc(CNc2cc(C)nc(Nc3ccc(C)cc3)n2)c1`, for which the Inhibition was determined as 82% in the experiment on Plasmodium falciparum [1], 23% with Plasmodium falciparum [2] and 18% with HepG2.
The like results for `O=C(O)C(F)(F)F.O=c1[nH]c2ccc(Nc3nccc(NCCc4ccccc4)n3)cc2[nH]1` were, in that order, 100%, 6% and 0%.
The matching figures for `CN(C)CCN(Cc1ccccc1-c1ccc(CNCCc2ccccc2)cc1)C(=O)c1ccccc1.O=C(O)C(F)(F)F`: 95%, 97% and 81%.
The like results for `COc1ccc(CNC2CCN(C)CC2)cc1-c1ccc(S(=O)(=O)NC2CCC2)s1.O=C(O)C(F)(F)F` were, in that order, 100%, 94% and 32%.
`O=C(Nc1nc2cc(S(=O)(=O)NCc3ccc(Cl)c(Cl)c3)ccc2n1CCCN1CCCC1)c1ccc(Cl)cc1.O=C(O)C(F)(F)F`: the Inhibition came out at 89% with Plasmodium falciparum [1], 16% in the experiment with Plasmodium falciparum [2] and 57% in the experiment on HepG2.
The like results for `COc1ccc2nccc([C@@H](O)CN3CCC(NC(=O)c4cc5c(F)cc(F)cc5[nH]4)CC3)c2n1` were, in that order, 100%, 74% and 32%.
The matching figures for `CCn1ccc2c3c(N)nc(N)nc3ccc21`: 99%, 2% and 61%.
As to `CC(=O)Nc1ccc(OCCCN(Cc2ccccc2OC(F)(F)F)c2ccc(C(F)(F)F)c(C#N)c2)c(Cl)c1`, the Inhibition is 91% with Plasmodium falciparum [1], 80% with Plasmodium falciparum [2] and 5% in the experiment with HepG2.
The matching figures for `CNCCNCc1cccc(-c2ccc(-c3nc4cc(C(F)(F)F)ccc4[nH]3)cc2)c1.O=C(O)C(F)(F)F`: 100%, 92% and 21%.
Turning to `CC(C)C[C@H](NC(=O)c1cc2ccccc2s1)C(=O)N[C@H]1CCN(Cc2ccc(OCCN3CCNCC3)c3ccccc23)C1.O=C(O)C(F)(F)F`, the Inhibition in the experiment with Plasmodium falciparum [1] was found to be 100%; with Plasmodium falciparum [2] it was 96%; in the experiment with HepG2, 43%.
`Cc1cc(NC2CCCC2)nc(Nc2ccccc2)n1`: the Inhibition with Plasmodium falciparum [1] came to 100%; with Plasmodium falciparum [2], 75%; with HepG2 it was 26%.
The like results for `CC(C)(C)c1cc(C(=O)N2CCN(c3ncccc3C(F)(F)F)CC2)n(Cc2ccccc2)n1` were, in that order, 100%, 99% and 0%.
